According to PubChem BioAssay AID932 (The Scripps Research Institute Molecular Screening Center, 2007):
About 5,100 (2.5%) of roughly 200,000 compounds were called active. This excerpt belongs to a sample that is enriched for actives. A number with no mark means an inactive call.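 How the source made its calls: active means activation above the screen-wide mean activation plus 3 SD (cut at about 130% in these data); inactive means the rest.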

Experiment: potentiators of IFN-gamma driven STAT1 reporter – cell-based, HTS, luciferase reporter, primary screen (AID 932);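 further: raw ratio to IFN-gamma control signal so 100% means no change and 0% no light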
Settings: NIH 3T3 STAT1-luciferase reporter, luminescence, at 5.5 µM, active compounds read high, 100% = IFN-gamma alone, no compound

| Compound | activation (% of control) |
| --- | --- |
| c1ccc2c(c1)CSc1sccc1C2=C1CCNCC1 | 98.4% |
| O=C(O)Cc1sc(-c2ccccc2)nc1-c1cccs1 | 108% |
| ClC1(Cl)CC1CSc1ncn[nH]1 (stereo not drawn) | 102% |
| O=C(N/N=C/c1ccccn1)C12CC3CC(CC(C3)C1)C2 | 103% |
| COc1ccc2c(c1)CCc1c(C(=O)N3CCc4ccccc4C3)noc1-2 | 96.8% |
| N#Cc1cccc(Nc2c3c(nc4ccccc24)CCCC3)c1 | 85.5% |
| O=C(Nc1ccn(Cc2ccccc2)n1)c1cccc(F)c1 | 131% (active) |
| COc1cc(SC)ccc1C(=O)NCCOc1ccccc1Cl | 141% (active) |
| CC(NC(=O)Nc1ccc2c(c1)OCO2)c1ccncc1 (stereo not drawn) | 97.9% |
| Cc1nnc(SCC2=C(C(=O)O)N3C(=O)C(NC(=O)Cn4nc(C)c(Cl)c4C)C3SC2)s1 (stereo not drawn) | 99.2% |
| Cc1cc(-c2n[nH]c(=S)n2-c2ccc(C)c(C)c2)no1 | 90.1% |
| c1ccc(-c2noc(-c3cccs3)n2)nc1 | 104% |
| COc1ccc(-n2nnnc2SCC(=O)Nc2ccccc2)cc1 | 99.3% |
| CCOc1ccc2nc(SC(CC)C(=O)Nc3cc(C)on3)sc2c1 (stereo not drawn) | 86.5% |
| Cc1cc(NC(=O)CSc2nnc(Nc3ccccc3F)s2)no1 | 102% |
| CCn1c(C(C)C)n[nH]c1=S | 103% |
| COC(=O)c1ccc(NC(=O)c2ccco2)cc1 | 124% |
| Nc1ncc(-c2cc3ccccc3oc2=O)s1 | 166% (active) |
| O=C(NCc1ccccn1)c1cc(Br)ccc1Cl | 104% |
| CN1C(=O)/C(=C/C=C2\SCCN2C)OC1=S | 158% (active) |
| Cc1cc(C)n2nc(C(=O)N3CCN(Cc4ccc5c(c4)OCO5)CC3)nc2n1 | 108% |
| CC(C)(C)NC(=O)NC(=O)COC(=O)C1(C)CC1(Cl)Cl (stereo not drawn) | 104% |
| COc1ccc(/C=N/S(=O)(=O)c2ccccc2)cc1OC | 107% |
| CN(C)CCN=c1cc(-c2ccccc2)oc2ccc(Cl)cc12 | 148% (active) |

| Compound | activation (% of control) |
| --- | --- |
| Cc1ccc(-c2csc(NC(=O)Cc3cccs3)n2)cc1C | 111% |
| O=C(Nc1cccc(C(F)(F)F)c1)c1ccc(N2CCNCC2)c([N+](=O)[O-])c1 | 90.2% |
| COC(=O)Nc1nc2ccc(Sc3ccccc3)cc2[nH]1 | 135% (active) |
| Cc1ccc(NC(=O)c2sccc2C)cc1[N+](=O)[O-] | 138% (active) |
| CCC(=O)Oc1cccc(C(=O)Nc2ccc(-c3nnc(-c4ccco4)o3)cc2)c1 | 104% |
| COC(=O)c1sccc1NC(=O)c1csc2c1CCCC2 | 106% |
| Cc1c(C(N)=O)sc2ncn(CCOc3ccccc3)c(=O)c12 | 116% |
| Cc1ccc(NC(=O)CNCc2ccccn2)cc1S(=O)(=O)N(C)C | 97.7% |
| O=C(O)CCCCCNc1ncnc2ccc(Br)cc12 | 104% |
| CCC(=O)Nc1ccc(C(=O)Nc2cc(C)on2)cc1 | 107% |
| Cc1ccc(N(Cc2cc3ccccc3[nH]c2=O)C(=O)c2cccs2)cc1 | 91.2% |
| CCOC(=O)c1cnc2[nH]c3ccccc3n2c1=O | 104% |
| COc1ccc(C(=O)NC2CCN(C(=S)NCCc3ccccc3)CC2)cc1 | 91.9% |
| O=C(Nc1cccc(Cl)c1)OCc1ccccn1 | 130% (active) |
| Cc1ccc(-c2nc3ccccc3[nH]2)cc1N | 118% |
| O=C(O)c1ccn(COc2ccc(Br)cc2)n1 | 101% |
| Cc1cc(/C=N/NC(=O)c2cccnc2)c(C)n1CC(C)C | 139% (active) |
| Cc1ccc(NC(=O)c2c(NC(=O)CCC(=O)O)sc3c2CCCCC3)cc1 | 105% |
| O=C(Cc1cccs1)Nc1nnc(C2CC2)s1 | 90.1% |
| Cc1ccc(C(=O)COC(=O)c2cccc(N3C(=O)c4c(C)nc5ccccc5c4C3=O)c2)cc1C | 149% (active) |
| Cc1cccc(N2CCN(C(=O)/C=C/c3ccco3)CC2)c1C | 99.5% |
| Cc1ccccc1NCC(=O)N/N=C\c1ccc([N+](=O)[O-])s1 | 92.7% |
| CCOc1ccc2nc(NCCNS(=O)(=O)c3ccccc3)c(C#N)cc2c1 | 102% |
| O=C(Nc1ccccc1)c1ccc2c(c1)OCO2 | 110% |
